Reference: PubChem BioAssay AID504339 (National Center for Advancing Translational Sciences (NCATS), 2011)
About 17,000 (4.4%) of roughly 390,000 compounds were called active. Entries that show only a call come without a potency. Roughly 8% stayed inconclusive and do not appear here. For the sample, actives were picked, then their nearest neighbours and some compounds at random. Unmarked numbers belong to inactive results. Calls come from the whole dose curve; as a rule, active = well fitted inhibition curve with a large enough effect; inconclusive = small, poorly fitted or top-dose-only effect; inactive = no such curve, though single readings can be large or run the other way.
Note: nearly all actives have a fitted effect of over 50% in size.
Potency is the fitted concentration of half-maximal effect.

Each compound was assayed against Lysine-specific demethylase 4A (Homo sapiens) (UniProt O75164) (assay: qHTS Assay for Inhibitors of JMJD2A-Tudor Domain). Settings: AlphaScreen JMJD2A-Tudor / H3K4me3 peptide binding; series mostly up to 114 µM.
Lysine-specific demethylase 4A (Homo sapiens), sequence (O75164 whole entry, looked up, the tested form may be a part): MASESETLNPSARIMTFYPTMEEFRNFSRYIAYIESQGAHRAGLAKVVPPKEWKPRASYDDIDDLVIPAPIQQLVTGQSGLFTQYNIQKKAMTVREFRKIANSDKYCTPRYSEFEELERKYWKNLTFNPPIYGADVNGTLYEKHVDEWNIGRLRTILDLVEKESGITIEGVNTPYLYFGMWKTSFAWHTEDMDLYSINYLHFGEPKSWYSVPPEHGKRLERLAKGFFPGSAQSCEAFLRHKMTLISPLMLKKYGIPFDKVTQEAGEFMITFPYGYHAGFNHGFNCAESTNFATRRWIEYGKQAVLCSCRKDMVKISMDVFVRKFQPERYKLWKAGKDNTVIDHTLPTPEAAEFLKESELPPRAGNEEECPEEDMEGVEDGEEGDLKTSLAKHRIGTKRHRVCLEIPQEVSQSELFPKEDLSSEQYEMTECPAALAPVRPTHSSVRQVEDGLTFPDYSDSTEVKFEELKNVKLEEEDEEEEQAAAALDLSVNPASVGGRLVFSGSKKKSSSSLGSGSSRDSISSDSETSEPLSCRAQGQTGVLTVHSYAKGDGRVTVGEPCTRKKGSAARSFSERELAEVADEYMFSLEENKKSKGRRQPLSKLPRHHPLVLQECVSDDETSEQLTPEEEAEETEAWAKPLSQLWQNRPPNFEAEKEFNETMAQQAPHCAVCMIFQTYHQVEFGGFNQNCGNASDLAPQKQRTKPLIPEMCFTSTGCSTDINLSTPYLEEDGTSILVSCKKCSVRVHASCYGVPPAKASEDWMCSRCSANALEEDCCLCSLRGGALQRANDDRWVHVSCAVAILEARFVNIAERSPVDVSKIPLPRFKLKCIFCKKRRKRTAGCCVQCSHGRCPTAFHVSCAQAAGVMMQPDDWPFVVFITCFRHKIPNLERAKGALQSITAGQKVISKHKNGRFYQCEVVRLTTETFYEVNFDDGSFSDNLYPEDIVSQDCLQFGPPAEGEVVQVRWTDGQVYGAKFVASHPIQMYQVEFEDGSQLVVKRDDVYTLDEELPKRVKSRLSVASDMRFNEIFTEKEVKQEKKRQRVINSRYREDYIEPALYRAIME
With `CN(C)c1cc[n+](Cc2ccccc2)cc1` the Potency was “inactive”. In the case of `CC1Cc2cc(S(=O)(=O)CCC(=O)NCc3ccc(Cl)cc3)ccc2N1C(=O)C1CC1` (centres undefined), the Potency is reported as “inactive”. With `O=C(COc1ccccc1F)Nc1ccc(C(=O)OCc2cc(=O)n3nc(C4CC4)sc3n2)cc1` the Potency was “inactive”. `CCc1cc(-c2nnc(SCC(=O)NC3CC3)n2C)cs1` was tested, and the Potency was “inactive”. `CC(c1ccco1)N(C(=O)Nc1ccccc1)C1CCCCC1` (centres undefined) was tested, and the Potency was “inactive”. With `Cc1ccc(SCC(=O)Nc2ccc3oc(-c4ccccc4C)nc3c2)cc1` the Potency was “inactive”. With `C=CCNCCCCOc1ccccc1` the Potency was “inactive”. With `COc1ccc(CNC(=O)Cn2nnc(-c3ccccc3F)n2)cc1` the Potency was “inactive”. With `O=C(C1COc2ccccc2O1)N(Cc1cccnc1)c1nc2c(F)cc(F)cc2s1` (centres undefined) the Potency was “inactive”. For `Cc1cc(C(=O)OCC(=O)Nc2nnc(C(C)C)s2)c2ccccc2n1`, the Potency was “inactive”. In the case of `O=C(O)C1CCN1C1CCCCC1` (centres undefined), the Potency is reported as 31.6 µM (active). `CCOc1ccc(NCCC(=O)c2ccc3c(c2)OCO3)cc1` was tested, and the Potency was 39.8 µM (active). With `Cc1cc(C)cc(OCC(=O)Nc2nc(-c3ccc(F)cc3)ns2)c1` the Potency was “inactive”. In the case of `COC(=O)COc1ccc2c(c1C)O/C(=C\c1ccco1)C2=O`, the Potency is reported as “inactive”. With `Cc1ccc(Cl)cc1NC(=O)C(C)n1nnc2sc(-c3ccccc3)cc2c1=O` (centres undefined) the Potency was 50.1 µM (active). With `Cc1c(C(=O)Nc2cccc(Cl)c2)oc2ccc(S(=O)(=O)N3CCOCC3)cc12` the Potency was “inactive”. With `COc1ccc([C@H]2CC(=O)C=C(c3ccc(CO)cc3)C2)cc1` the Potency was 28.2 µM (active). `CC1=C(c2ccc(F)cc2)S(=O)(=O)N=C1N1CCC(C(=O)NCCc2ccccc2C)CC1` was tested, and the Potency was “inactive”. `CC(=O)Nc1ccc(NC(=O)CS(=O)(=O)c2cn(CC(=O)N3CCCCC3)c3ccccc23)cc1` was tested, and the Potency was “inactive”. For `COc1ccc(CNC(=O)CN(Cc2ccc(Cl)cc2)S(C)(=O)=O)cc1`, the activity change, negative = inhibition was -6.03% [at 57.1 µM]. For `CCOc1ccc(CNC(=O)c2ccc3c(c2)nnn3C2CCCC2)cc1`, the Potency was “inactive”. In the case of `Cc1c(Cl)cccc1NC(=O)C1CCCN(C(=O)c2cnn(-c3ccccc3)c2-n2cccc2)C1` (centres undefined), the Potency is reported as “inactive”. With `COc1ccc(-c2c3c(=O)n(C)c(=O)n(C)c3c3c(C)nc4ccccc4n23)cc1` the Potency was “inactive”. For `CCOC(=O)c1cnc(SCC(=O)NCc2ccco2)nc1N`, the Potency was “inactive”. With `Cc1ccc(Oc2c(C(F)(F)F)oc3c(CN4CCCCC4)c(O)ccc3c2=O)cc1` the Potency was “inactive”. With `COc1cc(Nc2nc(-c3ccc(OC)c(OC)c3)nc3ccccc23)cc(OC)c1` the Potency was “inactive”. In the case of `CSc1ccc(C2C(C(=O)Nc3ccccc3)=C(C)Nc3nc4ccccc4n32)cc1` (centres undefined), the Potency is reported as “inactive”. With `O=C(Nc1ccccc1[N+](=O)[O-])C1C(c2ccccc2)=C1c1ccccc1` the Potency was “inactive”. In the case of `COc1ccc(CNC(=O)c2cc3cccc(OC)c3oc2=O)cc1`, the Potency is reported as “inactive”. With `O=C(CSc1oc(-c2ccco2)nc1S(=O)(=O)c1ccc(Cl)cc1)c1ccccc1` the Potency was “inactive”. In the case of `CCC(=O)NNc1cc(=O)c2c(=O)n(C)c(=O)n(C)c2[nH]1`, the Potency is reported as “inactive”. In the case of `CCn1c(SCC(=O)Nc2ccc3c(c2)OCCO3)nnc1-c1ccncc1`, the Potency is reported as “inactive”. For `Cc1cccc(NC(=S)NCCc2ccc(Cl)cc2)c1C`, the Potency was “inactive”. `COc1cc2c(=O)c(S(=O)(=O)c3ccc(C(C)C)cc3)cn(Cc3ccccc3C)c2cc1OC` was tested, and the Potency was “inactive”. In the case of `COc1ccc(OCCCC(=O)Oc2ccc(OC)cc2)cc1`, the Potency is reported as “inactive”. `COc1cccc(CNC(=O)Cn2c(=O)c3cccn3c3ccc(F)cc32)c1OC` was tested, and the Potency was “inactive”. With `CCN(CC)CCOc1ccc2c(c1)C(=NNC(=O)c1ccccn1)c1cc(OCCN(CC)CC)ccc1-2` the Potency was 25.1 µM (active). In the case of `COc1ccc(CCn2c3c(c(=O)[nH]c2=S)CN(C(C)C)CN3)cc1OC`, the Potency is reported as “inactive”. For `CC(=O)c1sc(N2C(=O)c3oc4ccccc4c(=O)c3C2c2ccc(C)cc2)nc1C` (centres undefined), the Potency was “inactive”. For `COc1cc(CN2CCC(C(N)=O)CC2)ccc1OCc1ccccc1`, the Potency was 50.1 µM (active). `CCc1ccc(NC(=O)CN2C(=O)CCSc3ccc(S(=O)(=O)N4CCCC4)cc32)cc1` was tested, and the Potency was “inactive”. `O=C(O)c1ccc(Cn2cnc3c(=S)nc[nH]c32)cc1` was tested, and the Potency was 3.55 µM (active). With `COc1ccc(C(=O)/C=C/Nc2ccccn2)cc1` the Potency was “inactive”. For `N#C/C(=C/c1cccc([N+](=O)[O-])c1)c1nnc2n1CCCCC2`, the Potency was “inactive”. For `O=C(CCC(=O)NNc1nc2ccccc2c2nc(-c3ccccc3)nn12)NCCCN1CCCC1=O`, the Potency was “inactive”. In the case of `CCOC(=O)c1c(S(=O)(=O)N2CCCC(C(=O)NCc3cccc(C)c3)C2)c(C)n(C)c1C` (centres undefined), the Potency is reported as “inactive”. `Cc1nc2ccn(Cc3cccs3)c(=O)c2cc1C(=O)NCc1ccc(Cl)cc1` was tested, and the Potency was “inactive”. `COc1ccccc1CN1CCC(CNC(=O)c2cnn(-c3cccc(Cl)c3)c2C2CCN(C(=O)OC(C)(C)C)CC2)CC1` was tested, and the Potency was “inactive”. With `O=C(Cn1ncc(N2CCCC2)c(Br)c1=O)c1ccc(Cl)cc1` the Potency was “inactive”. `COCCNS(=O)(=O)c1cc(-c2nn3c(C)nnc3c3ccccc23)ccc1C` was tested, and the Potency was “inactive”. `CCOc1ccc(CN2CCCN(C)CC2)cc1` was tested, and the Potency was 3.55 µM (active). With `COc1ccc(-c2ccc(=O)n(CC(=O)Nc3ccc(Br)cc3F)n2)cc1` the Potency was “inactive”. For `COc1ccc(-c2cc(C(=O)N3CCN(c4ccc(F)cc4)CC3)no2)cc1`, the Potency was “inactive”. With `CCN(CC)CCOCCOc1ccc(Cl)c2ccccc12` the Potency was 25.1 µM (active). For `COc1cc(C(=O)NCCS(=O)(=O)N2CCN(c3ccccc3)CC2)cc(OC)c1OC`, the Potency was “inactive”. For `Cc1c(C)c(C)c(S(=O)(=O)NCCc2ccccn2)c(C)c1C`, the Potency was “inactive”. For `Cc1ccc(C)c(Cn2c(=O)n(CCC(=O)NCc3ccc4c(c3)OCO4)c(=O)c3sccc32)c1`, the Potency was “inactive”. In the case of `Cc1ccc(-c2nn3c(=O)cc(CN4CCN(S(=O)(=O)c5ccc(Cl)cc5)CC4)nc3s2)cc1`, the Potency is reported as “inactive”. `Cc1cc(C(=O)OCC(=O)Nc2nccs2)c2ccccc2n1` was tested, and the Potency was 20 µM (active). For `Cc1ccc(CNC(=O)CSc2c3c(nc4cc(Cl)ccc24)CCCC3)cc1`, the Potency was “inactive”. In the case of `Brc1ccccc1C1N=C(c2ccccc2)NO1` (centres undefined), the Potency is reported as “inactive”. `CCN(C(=O)COC(=O)c1sccc1C)c1c(N)n(Cc2ccccc2)c(=O)[nH]c1=O` was tested, and the Potency was “inactive”. In the case of `CCOC(=O)N1CCc2c(sc3c2c(=O)n(Cc2ccccc2)c(=O)n3CC(=O)Nc2cccc(C)c2)C1`, the Potency is reported as “inactive”. With `O=[N+]([O-])c1ccc(S(=O)(=O)N2CCN(c3nc(-c4ccccc4)nc4ccccc34)CC2)cc1` the Potency was “inactive”. With `O=C(Cn1nc(Cc2cccnc2)c2ccccc2c1=O)N1CCN(c2ccccc2F)CC1` the Potency was “inactive”. With `CC(=O)c1c(C)n(-c2ccc(N(C)C)cc2)c2ccc(OCC(N)=O)cc12` the Potency was 79.4 µM (active). With `CCN(CC)S(=O)(=O)c1ccc(C(=O)N=c2sc3cccc(OC)c3n2C)cc1` the Potency was “inactive”. With `Cc1ccc(NC(=O)c2oc3ccccc3c2NC(=O)Cc2cccs2)cc1` the Potency was “inactive”. For `C[C@H](NC(=O)c1nc[nH]c1C(=O)NCC(=O)OC(C)(C)C)c1ccccc1`, the Potency was “inactive”. For `CN(C)CCCn1c(-c2ccc(Cl)cc2)csc1=Nc1ccccc1`, the Potency was 39.8 µM (active). In the case of `CCN(CC)S(=O)(=O)c1cccc(NC(=O)c2ccc(S(=O)(=O)N3CCCC3)cc2)c1`, the Potency is reported as “inactive”. For `Cc1c(NC(=O)C(C)(C)C)cccc1-c1nc2ccccc2s1`, the Potency was “inactive”. With `O=C(CC(c1cccs1)N1Cc2ccccc2C1=O)Nc1ccc(F)cc1F` (centres undefined) the Potency was “inactive”. `CC(C)(C)n1nnnc1C(c1ccccc1F)N1CCN(C(=O)c2ccco2)CC1` (centres undefined) was tested, and the Potency was “inactive”. In the case of `COc1cccc2c1cc1c(=O)n(CC(=O)N3CCN(c4ccccc4)CC3)nc(C)n12`, the Potency is reported as “inactive”. In the case of `S=C(NCCCc1cnc[nH]1)NCCCN(Cc1ccc(Cl)c(Cl)c1)c1ccc(Br)cn1`, the Potency is reported as 44.7 µM (active). In the case of `CCOC(=O)c1cc2c(=O)n3ccccc3nc2n(CC2CCCO2)c1=NC(=O)c1ccccc1F` (centres undefined), the Potency is reported as “inactive”. With `Cc1cccc(-n2c(C)cc(/C=N/NC(N)=S)c2C)c1` the Potency was 56.2 µM (active). With `Cc1ccnc(-n2sc3ccccc3c2=O)n1` the Potency was 6.31 µM (active). `Cn1nc(-c2ccccc2)c2cc([N+](=O)[O-])ccc21` was tested, and the Potency was “inactive”. `CCOc1ccc(C(=O)/C=C/c2cn(CC(O)CN3CCCCCC3)c3ccccc23)cc1` (centres undefined) was tested, and the Potency was 70.8 µM (active). `COc1ccc(C/C(C)=N/NC(=O)c2cc(C)oc2C)cc1` was tested, and the Potency was “inactive”. With `CCN(CC)C(=O)CCC(=O)Nc1ccc(C(=O)OC)cc1` the Potency was “inactive”. `COc1ccc(-c2cc(C3CCN(c4ncccc4[N+](=O)[O-])CC3)[nH]n2)cc1` was tested, and the Potency was 56.2 µM (active). In the case of `Cc1cccc(C)c1NC(=O)CSc1nc2c([nH]1)c(=O)n(C)c(=O)n2C`, the Potency is reported as “inactive”. `Cc1ccc(NC(=O)c2ccc(CSc3ncnc4nc[nH]c34)cc2)c(C)c1` was tested, and the Potency was “inactive”. `CCOc1ccc(NC(=O)c2cc3c(=O)n(Cc4cccs4)ccc3nc2C)cc1` was tested, and the Potency was “inactive”. For `S=c1[nH]nc2c3c4c(sc3ncn12)CCCC4`, the Potency was 22.4 µM (active). In the case of `COC(=O)CC1=NN(c2ccccc2)C(=O)C1`, the Potency is reported as “inactive”. For `COc1cc(NS(=O)(=O)c2ccc(NC(=S)NC(=O)c3ccccc3)cc2)nc(OC)n1`, the Potency was “inactive”. In the case of `CCCN1CCN(CCCNC(=O)c2cnn(-c3ccc(C)cc3)c2-n2cccc2)CC1`, the Potency is reported as “inactive”. For `CCCc1cc(-c2n[nH]c(=S)n2Cc2ccccc2)cs1`, the Potency was “inactive”. With `CCc1ccc(S(=O)(=O)Nc2cc3c(C(=O)OCc4ccccc4)c(C)oc3c3ccccc23)cc1` the Potency was “inactive”. `COc1ccccc1C(=O)Nc1ccc(Nc2ccccc2)cc1` was tested, and the Potency was “inactive”. With `Cc1ccc(CNC(=O)CSc2c(C)cnc3c2c(=O)n(C)c(=O)n3C)cc1` the Potency was “inactive”. For `CCc1nnc(SCC(=O)Nc2cc(OC)ccc2OC)nc1CC`, the Potency was “inactive”. `CC(C)(C)c1ccc(/C=C/C(=O)Nc2ncccn2)cc1` was tested, and the Potency was “inactive”. With `S=c1[nH]nc(-c2ccncc2)n1/N=C/c1ccccc1Cl` the Potency was 3.16 µM (active). In the case of `Cc1csc2nc(COc3ccc(NC(=O)COc4ccccc4)cc3)cc(=O)n12`, the Potency is reported as “inactive”.
